Assay results as given in PubChem BioAssay (NCI).
About 83,000 compounds went through this panel and 20% of them were active in at least one assay; those are over-represented in the sample as a whole.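 For each line, cells grew in 96-well plates with the test compound present at a single concentration for 48 hours.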 Unmarked numbers belong to inactive results. Active and inactive are the calls of the source. Rule for the calls: active = growth percent below 10; inactive = the rest.

Key:
Test in all cases: NCI-60 one-dose screen, 48 h (100 = growth as untreated, 0 = no growth, -100 = all killed)
Settings in all cases: 10 µM unless noted
T-47D breast = test system: T-47D breast
BT-549 breast = test system: BT-549 breast
MDA-MB-435 melanoma = test system: MDA-MB-435 melanoma
SW-620 colon = test system: SW-620 colon
MCF7 breast = test system: MCF7 breast
HCT-116 colon = test system: HCT-116 colon
HCC-2998 colon = test system: HCC-2998 colon
KM12 colon = test system: KM12 colon

Question: Which results are given for `N#Cc1cncc(-c2ccc3ncnc(Nc4cccc(Cl)c4)c3c2)c1`?
Answer: growth (T-47D breast): 56.4%; growth (BT-549 breast): 69.7%; growth (MDA-MB-435 melanoma): 93.4%; growth (SW-620 colon): 97.6%; growth (MCF7 breast): 75.9%; growth (HCT-116 colon): 36.6%; growth (HCC-2998 colon): 88.4%; growth (KM12 colon): 90.2%

Question: With `OCCNCCNC(Cc1ccc(Cl)cc1)c1ccccc1` (stereo not given) as the compound, how does the growth (T-47D breast) read?
Answer: Its growth is 44.6%.

Question: And the growth (BT-549 breast)?
Answer: Its growth is 79.7%.

Question: And the growth (MDA-MB-435 melanoma)?
Answer: Its growth is 98.6%.

Question: What about the growth (SW-620 colon) of the same compound?
Answer: The growth was 107%.

Question: What about the growth (MCF7 breast) of the same compound?
Answer: The growth was 85.1%.

Question: And the growth (HCT-116 colon)?
Answer: Its growth is 75.7%.

Question: And the growth (HCC-2998 colon)?
Answer: The growth was 91.6%.

Question: What about the growth (KM12 colon) of the same compound?
Answer: Its growth is 90.4%.

Question: For `O=C(/C=C/c1cccc(Cl)c1Cl)Nc1ncc(Cc2ccccc2Cl)s1`, which growth (T-47D breast) is on record?
Answer: The growth was 43.8%.

Question: And the growth (BT-549 breast)?
Answer: The growth was 76.7%.

Question: And the growth (MDA-MB-435 melanoma)?
Answer: Its growth is -46.5% (active).

Question: And the growth (SW-620 colon)?
Answer: The growth was 27%.

Question: And the growth (MCF7 breast)?
Answer: The growth was 12.7%.

Question: What about the growth (HCT-116 colon) of the same compound?
Answer: The growth was 24.2%.

Question: And the growth (HCC-2998 colon)?
Answer: Its growth is 76.3%.

Question: And the growth (KM12 colon)?
Answer: Its growth is 28.8%.

Question: What does the source list for `CSc1nc(C)c([N+](=O)[O-])c(N)n1`?
Answer: growth (T-47D breast): 107%; growth (BT-549 breast): 98.9%; growth (MDA-MB-435 melanoma): 107%; growth (SW-620 colon): 104%; growth (MCF7 breast): 94.3%; growth (HCT-116 colon): 91.1%; growth (HCC-2998 colon): 114%; growth (KM12 colon): 99.5%

Question: What does the source list for `O=S(=O)(Nc1cc(Sc2cccc3cccnc23)c(O)c2ccccc12)c1ccccc1`?
Answer: growth (T-47D breast): -26% (active); growth (BT-549 breast): 31.4%; growth (MDA-MB-435 melanoma): 11.3%; growth (SW-620 colon): -67.8% (active); growth (MCF7 breast): -54.6% (active); growth (HCT-116 colon): -15.2% (active); growth (HCC-2998 colon): 36.9%; growth (KM12 colon): 13.6%

Question: How did the growth (T-47D breast) turn out when `C[C@@H]1O[C@@H](O[C@@H]2C[C@H](c3ccc4c(c3O)C(=O)C3=C(C4=O)[C@@]4(O)C(=O)C[C@](C)(O)C[C@@]4(O)C=C3)O[C@H](C)[C@H]2O)CC[C@@H]1O[C@H]1C[C@@H](O)[C@H](O)[C@@H](C)O1` was run?
Answer: The growth was 78.7%.

Question: What about the growth (BT-549 breast) of the same compound?
Answer: The growth was 100%.

Question: What about the growth (MDA-MB-435 melanoma) of the same compound?
Answer: The growth was 106%.

Question: And the growth (SW-620 colon)?
Answer: Its growth is 94.4%.

Question: What about the growth (MCF7 breast) of the same compound?
Answer: The growth was 86.4%.

Question: What about the growth (HCT-116 colon) of the same compound?
Answer: Its growth is 91.1%.

Question: And the growth (HCC-2998 colon)?
Answer: Its growth is 103%.

Question: And the growth (KM12 colon)?
Answer: The growth was 101%.

Question: `C#CCn1cnc2cnc(Nc3cccc(NC(=O)C=C)c3)nc21` was tested. Which growth (T-47D breast) did it give?
Answer: The growth was 66% [6.25 µM].

Question: And the growth (BT-549 breast)?
Answer: The growth was 60.9% [6.25 µM].

Question: And the growth (MDA-MB-435 melanoma)?
Answer: The growth was 60.6% [6.25 µM].

Question: And the growth (SW-620 colon)?
Answer: Its growth is 91.2% [6.25 µM].

Question: What about the growth (MCF7 breast) of the same compound?
Answer: Its growth is 77.4% [6.25 µM].

Question: And the growth (HCT-116 colon)?
Answer: Its growth is 86.4% [6.25 µM].

Question: And the growth (HCC-2998 colon)?
Answer: Its growth is 97.9% [6.25 µM].

Question: And the growth (KM12 colon)?
Answer: Its growth is 91.9% [6.25 µM].

Question: How did the growth (T-47D breast) turn out when `COc1cccc(CNc2c3ccccc3nc3ccccc23)c1` was run?
Answer: Its growth is 45.9%.

Question: And the growth (BT-549 breast)?
Answer: Its growth is 68.7%.

Question: What about the growth (MDA-MB-435 melanoma) of the same compound?
Answer: Its growth is 43%.

Question: And the growth (SW-620 colon)?
Answer: Its growth is 25.5%.

Question: What about the growth (MCF7 breast) of the same compound?
Answer: The growth was 14.6%.

Question: And the growth (HCT-116 colon)?
Answer: The growth was 9.89% (active).

Question: And the growth (HCC-2998 colon)?
Answer: Its growth is 39.3%.

Question: And the growth (KM12 colon)?
Answer: Its growth is 35.9%.

Question: How did the growth (T-47D breast) turn out when `Fc1cc(Nc2ccc3c(OCCCN4CCOCC4)cccc3n2)ccc1Cl` was run?
Answer: Its growth is 48.2%.

Question: And the growth (BT-549 breast)?
Answer: Its growth is 57.9%.

Question: What about the growth (MDA-MB-435 melanoma) of the same compound?
Answer: Its growth is 32%.

Question: And the growth (SW-620 colon)?
Answer: The growth was -32.2% (active).

Question: What about the growth (MCF7 breast) of the same compound?
Answer: Its growth is 14.2%.

Question: What about the growth (HCT-116 colon) of the same compound?
Answer: Its growth is 3.61% (active).

Question: What about the growth (HCC-2998 colon) of the same compound?
Answer: Its growth is -58.2% (active).

Question: What about the growth (KM12 colon) of the same compound?
Answer: Its growth is -21.8% (active).

Question: With `CCOC(=O)c1[nH]c2c(c1C)-c1[nH]c(=O)c(S(=O)(=O)c3ccccc3)cc1SC2` as the compound, how does the growth (T-47D breast) read?
Answer: The growth was 1.66% [100 µM] (active).

Question: What about the growth (BT-549 breast) of the same compound?
Answer: The growth was 32.7% [100 µM].

Question: What about the growth (MDA-MB-435 melanoma) of the same compound?
Answer: The growth was 24.2% [100 µM].

Question: And the growth (SW-620 colon)?
Answer: Its growth is 49.1% [100 µM].

Question: What about the growth (MCF7 breast) of the same compound?
Answer: Its growth is 28.2% [100 µM].

Question: And the growth (HCT-116 colon)?
Answer: The growth was 24.9% [100 µM].

Question: What about the growth (HCC-2998 colon) of the same compound?
Answer: The growth was 75.1% [100 µM].

Question: And the growth (KM12 colon)?
Answer: The growth was 28.1% [100 µM].

Question: Which results are given for `C#CC#CC#CC#CC#CC#CC#CC#CC[C@@H]1OC[C@@H](COC(=O)O[C@@H](C(=O)O[C@H]2C[C@@]3(O)[C@@H](OC(=O)c4ccccc4)[C@@H]4[C@]5(OC(C)=O)CO[C@@H]5C[C@H](O)[C@@]4(C)C(=O)[C@H](OC(C)=O)C(=C2C)C3(C)C)[C@@H](NC(=O)c2ccccc2)c2ccccc2)O1`?
Answer: growth (T-47D breast): 91.3%; growth (BT-549 breast): 17%; growth (MDA-MB-435 melanoma): 101%; growth (SW-620 colon): 101%; growth (MCF7 breast): 13.6%; growth (HCT-116 colon): 7.34% (active); growth (HCC-2998 colon): -43.9% (active); growth (KM12 colon): 96.6%

Question: `Cc1ccc(/C=C/C(=O)Nc2ncc(Cc3ccc(F)cc3)s2)o1` was tested. Which growth (T-47D breast) did it give?
Answer: Its growth is 58.5%.

Question: What about the growth (BT-549 breast) of the same compound?
Answer: Its growth is 68.9%.

Question: And the growth (MDA-MB-435 melanoma)?
Answer: The growth was -25.9% (active).

Question: And the growth (SW-620 colon)?
Answer: Its growth is 24.6%.

Question: What about the growth (MCF7 breast) of the same compound?
Answer: Its growth is 14%.

Question: What about the growth (HCT-116 colon) of the same compound?
Answer: The growth was 33.5%.

Question: What about the growth (HCC-2998 colon) of the same compound?
Answer: Its growth is 48.8%.

Question: And the growth (KM12 colon)?
Answer: The growth was 21%.

Question: For `N#Cc1nc(-c2ccccc2)oc1S(=O)(=O)N1CCN(c2ccc(F)cc2)CC1`, which growth (T-47D breast) is on record?
Answer: Its growth is 55.8%.

Question: What about the growth (BT-549 breast) of the same compound?
Answer: The growth was 59.7%.

Question: And the growth (MDA-MB-435 melanoma)?
Answer: Its growth is 67.5%.

Question: What about the growth (SW-620 colon) of the same compound?
Answer: The growth was 32.9%.

Question: And the growth (MCF7 breast)?
Answer: Its growth is 38.5%.

Question: And the growth (HCT-116 colon)?
Answer: The growth was 52.8%.

Question: What about the growth (HCC-2998 colon) of the same compound?
Answer: The growth was 94%.

Question: What about the growth (KM12 colon) of the same compound?
Answer: Its growth is 81.9%.

Question: Which growth (T-47D breast) does the source give for `Cc1ccc(/C=C(\C#N)n2nnc3cc(F)c(F)cc32)cc1` here?
Answer: The growth was -10.3% (active).

Question: What about the growth (BT-549 breast) of the same compound?
Answer: Its growth is -18.4% (active).

Question: And the growth (MDA-MB-435 melanoma)?
Answer: The growth was -35.4% (active).

Question: What about the growth (SW-620 colon) of the same compound?
Answer: The growth was 9.9% (active).

Question: And the growth (MCF7 breast)?
Answer: Its growth is 12.6%.

Question: What about the growth (HCT-116 colon) of the same compound?
Answer: The growth was -76.6% (active).

Question: What about the growth (HCC-2998 colon) of the same compound?
Answer: Its growth is -10.6% (active).

Question: And the growth (KM12 colon)?
Answer: The growth was 8% (active).

Question: Which growth (T-47D breast) does the source give for `O=C(NC1CC(F)C1)c1cc2cccnc2n1-c1ccc(Cl)c(Cl)c1` (stereo not given) here?
Answer: Its growth is 82.6%.

Question: What about the growth (BT-549 breast) of the same compound?
Answer: The growth was 101%.

Question: What about the growth (MDA-MB-435 melanoma) of the same compound?
Answer: The growth was 119%.

Question: What about the growth (SW-620 colon) of the same compound?
Answer: The growth was 98.4%.

Question: And the growth (MCF7 breast)?
Answer: Its growth is 98.3%.

Question: What about the growth (HCT-116 colon) of the same compound?
Answer: Its growth is 94.7%.

Question: And the growth (HCC-2998 colon)?
Answer: Its growth is 104%.

Question: What about the growth (KM12 colon) of the same compound?
Answer: The growth was 98.5%.
